Compounds with a hit are over-represented: about 32% of the library has one in this group of screens.
CYP2C19 activ = cytochrome P450 2C19 (human) activation; recombinant CYP2C19, luciferin-H EGE luminescence; hits give high values; 0 = fully inhibited enzyme, 1 = untreated enzyme; 96,000 tested, under 10 active; activation factor at 5 µM; P33261;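 active = activation factor of at least 2 at 5 µM in the primary screen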;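 note: 0 = wells with 2.5 mM tranylcypromine and 1 = vehicle-only wells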
PostGolgi ctrl = inhibits growth of the yeast control strain; efflux-deficient yeast background strain, growth absorbance A615, 16 h; inhibition, % at 10 µM; 98,000 tested, 5% active
CYP2C19 inhib = inhibitors of human CYP2C19; P33261; CYP2C19 Supersomes, luciferin-H EGE luminescence, 30 min; inhibition, % at 5 µM; 96,000 tested, 21% active;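 active = CYP2C19 inhibition above a set limit at 5 µM in the primary screen, cut at about 50% in these data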;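 note: plate controls were negative control wells for no effect and 2.5 mM tranylcypromine positive control for full effect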
CYP2C9 act = CYP2C9 (human) activation | 96,000 tested, 1.4% active | recombinant CYP2C9, luciferin-H conversion, luminescence; hits give high values; factor 1 = untreated enzyme, 0 = blocked | activation factor at 5 µM;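 active = activation factor of 2 or more for CYP2C9 at a 5 µM dose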;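 note: 0 = sulfaphenazole-blocked wells and 1 = vehicle-only wells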
Target sequence (P11712 whole entry, looked up): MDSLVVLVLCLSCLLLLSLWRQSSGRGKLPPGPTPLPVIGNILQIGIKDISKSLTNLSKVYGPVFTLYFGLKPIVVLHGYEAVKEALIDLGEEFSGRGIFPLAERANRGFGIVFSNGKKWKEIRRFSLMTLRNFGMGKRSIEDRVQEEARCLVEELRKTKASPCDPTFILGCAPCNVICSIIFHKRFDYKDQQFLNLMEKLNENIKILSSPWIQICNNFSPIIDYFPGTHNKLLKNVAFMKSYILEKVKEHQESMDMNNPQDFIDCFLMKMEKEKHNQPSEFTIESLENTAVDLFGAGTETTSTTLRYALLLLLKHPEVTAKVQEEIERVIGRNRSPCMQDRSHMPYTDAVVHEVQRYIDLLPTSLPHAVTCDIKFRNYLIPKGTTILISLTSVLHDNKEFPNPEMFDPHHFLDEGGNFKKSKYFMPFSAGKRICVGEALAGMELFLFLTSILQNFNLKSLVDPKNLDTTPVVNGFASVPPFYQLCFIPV
PostGolgi yeast = growth inhibition of a yeast mutant, post-Golgi transport screen; post-Golgi transport phenotypic cell assay; inhibition, % at 10 µM; 98,000 tested, 0.9% active;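 note: yeast cells grown in 1536-well plates; yeast grown about 18 h at 30C before absorbance read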
CYP2C9 inh = human CYP2C9 inhibition. CYP2C9 Supersomes, luciferin-H conversion, luminescence. P11712. inhibition, % at 5 µM. 96,000 tested, 20% active;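 active = blocking of liver enzyme CYP2C9 beyond about 50% at 5 µM, limit read from the data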
* marks the source's active call; other numbers are inactive results. Cut-off read from the data, not from the text of the source, unless noted: active = inhibition above about 30%; inactive = the rest.

How did Cc1ccc(S(=O)(=O)c2nc(N3CCOCC3)sc2Cl)cc1 do in these assays?
CYP2C19 activ: 0.6; PostGolgi ctrl: 18; CYP2C19 inhib: 36; CYP2C9 act: 0.9; PostGolgi yeast: -3; CYP2C9 inh: 6

What do the screens show for `Cn1ncc(N=Cc2ccc([N+](=O)[O-])cc2)c1C(=O)N1CCOCC1`?
CYP2C19 activ: 1.3; PostGolgi ctrl: 0; CYP2C19 inhib: -26; CYP2C9 act: 1.3; PostGolgi yeast: 7; CYP2C9 inh: -33

How did Cc1ccc2oc3nc(C)c(C(=O)Nc4cccc(C(F)(F)F)c4)cc3c(=O)c2c1 do in these assays?
CYP2C19 activ: 0.7; PostGolgi ctrl: 0; CYP2C19 inhib: 26; CYP2C9 act: 0.1; PostGolgi yeast: -3; CYP2C9 inh: 88*

What do the screens show for `CCCCc1ccc(Nc2ncnc3nc[nH]c23)cc1`?
CYP2C19 activ: 0.5; PostGolgi ctrl: 60*; CYP2C19 inhib: 53*; CYP2C9 act: 0.6; PostGolgi yeast: -6; CYP2C9 inh: 42

How did O=C(CN(Cc1ccco1)C(=O)CNS(=O)(=O)c1ccc(F)cc1)NCc1ccc(F)cc1 do in these assays?
CYP2C19 activ: 1; PostGolgi ctrl: 5; CYP2C19 inhib: -3; CYP2C9 act: 1; PostGolgi yeast: -5; CYP2C9 inh: -3

Results for CC(=O)OCCNC(=O)Cn1cnc2c1c(=O)n(C)c(=O)n2C ?
CYP2C19 activ: 1.1; PostGolgi ctrl: 6; CYP2C19 inhib: -9; CYP2C9 act: 1.2; PostGolgi yeast: -1; CYP2C9 inh: -20

What do the screens show for `O=C(NCCC1=CCCCC1)c1ccc(=O)oc1`?
CYP2C19 activ: 0.4; PostGolgi ctrl: 6; CYP2C19 inhib: 56*; CYP2C9 act: 0.9; PostGolgi yeast: 14; CYP2C9 inh: 14

Results for O=C(OCC#CCSc1nc2ccccc2o1)c1ccco1 ?
CYP2C19 activ: 0.3; PostGolgi ctrl: 7; CYP2C19 inhib: 74*; CYP2C9 act: 0.4; PostGolgi yeast: -12; CYP2C9 inh: 57*

How did Cc1ccc(C(=O)N2c3ccc(F)cc3CCC2C)o1 (stereo not given) do in these assays?
CYP2C19 activ: 0.5; PostGolgi ctrl: 7; CYP2C19 inhib: 53*; CYP2C9 act: 0.7; PostGolgi yeast: -7; CYP2C9 inh: 27

Results for CCCCOC(=O)Cn1c(=O)c2c(nc(Br)n2Cc2ccccc2)n(C)c1=O ?
CYP2C19 activ: 0.1; PostGolgi ctrl: 23; CYP2C19 inhib: 89*; CYP2C9 act: 0.2; PostGolgi yeast: -14; CYP2C9 inh: 78*

Results for Cc1nc2ccc(NC(=O)c3cccs3)cc2c(=O)n1Cc1ccc(Cl)cc1 ?
CYP2C19 activ: 0.2; PostGolgi ctrl: 32*; CYP2C19 inhib: 79*; CYP2C9 act: 0.3; PostGolgi yeast: -3; CYP2C9 inh: 68*

What do the screens show for `O=C(CC(=O)c1cc(Cl)ccc1O)c1ccccc1`?
CYP2C19 activ: 0.9; PostGolgi ctrl: 42*; CYP2C19 inhib: 6; CYP2C9 act: 0.9; PostGolgi yeast: 90*; CYP2C9 inh: 13

What do the screens show for `O=C(NCc1cccc(C(F)(F)F)c1)C1CCCN(c2ncccn2)C1` (stereo not given)?
CYP2C19 activ: 0.5; PostGolgi ctrl: 9; CYP2C19 inhib: 46; CYP2C9 act: 1; PostGolgi yeast: 4; CYP2C9 inh: 2

How did COC(=O)c1nn(C23CC4CC(CC(C4)C2)C3)c2c1C(=O)N(c1ccc(Br)cc1)C2=O do in these assays?
CYP2C19 activ: 0.8; PostGolgi ctrl: 12; CYP2C19 inhib: 20; CYP2C9 act: 0.8; PostGolgi yeast: 7; CYP2C9 inh: 22

How did CC/C(=N\OC(=O)c1ccc(OC(C)C)cc1)c1ccc(C)cc1 do in these assays?
CYP2C19 activ: 0.3; PostGolgi ctrl: 23; CYP2C19 inhib: 73*; CYP2C9 act: 0.4; PostGolgi yeast: 22; CYP2C9 inh: 62*

What do the screens show for `N#Cc1cccc2cnccc12`?
CYP2C19 activ: 1; PostGolgi ctrl: -1; CYP2C19 inhib: -3; CYP2C9 act: 1.2; PostGolgi yeast: 3; CYP2C9 inh: -23

How did O=C(COC(=O)c1cncc(Br)c1)NCC1CCCO1 (stereo not given) do in these assays?
CYP2C19 activ: 0.8; PostGolgi ctrl: 4; CYP2C19 inhib: 18; CYP2C9 act: 1; PostGolgi yeast: 4; CYP2C9 inh: 0

Compound activity as filed in PubChem.
